The values that follow come from PubChem BioAssay.

For assay [1], the system named is Plasmodium falciparum Sir2 (PF13_0152, Sir2A). The experiment in a line: Plasmodium falciparum Sir2A binding compounds – biochemical, small-molecule microarray, 635 nm fluorescence, primary screen (AID 1098).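 Also: score merges spot fluorescence intensity with its signal-to-noise ratio.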 The conditions noted are these: fluorescence 635 nm, higher = more signal.
The nature of assay [2]: probe aDKK1 binding to arrayed compounds – biochemical, biotinylated probe, 635/667 nm fluorescence, primary screen (AID 1099).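 Also: score merges 667nm spot fluorescence with signal to noise across triplicate slides.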 The conditions noted are these: small-molecule microarray, higher = more signal.
Assay [3] is described as follows: probe aCHRDL2 binding to arrayed compounds – biochemical, biotinylated probe, 635/667 nm fluorescence, primary screen (AID 1100). The conditions noted are these: small-molecule microarray, higher = more signal.
A short description of assay [4]: change in splice reporter luminescence, either direction, cell-based, HEK293, spliceosome inhibition project, primary screen (AID 1101).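 Also: HEK293 cells carrying a splicing-competent luciferase reporter gene; test concentration not given here.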 The conditions noted are these: HEK293 splicing luciferase reporter, 24 h, higher = more signal, called active from +8 up or from −8 down.
For assay [5], the target named is Fibroblast growth factor 10 (Homo sapiens) (UniProt O15520). Nature of the assay: compounds binding fibroblast growth factor 10 – biochemical, small-molecule microarray, 635 nm fluorescence, primary screen (AID 1102). The conditions noted are these: FGF10 binding, fluorescence 635 nm, higher = more signal.
Fibroblast growth factor 10 (Homo sapiens), sequence (O15520 whole entry, looked up): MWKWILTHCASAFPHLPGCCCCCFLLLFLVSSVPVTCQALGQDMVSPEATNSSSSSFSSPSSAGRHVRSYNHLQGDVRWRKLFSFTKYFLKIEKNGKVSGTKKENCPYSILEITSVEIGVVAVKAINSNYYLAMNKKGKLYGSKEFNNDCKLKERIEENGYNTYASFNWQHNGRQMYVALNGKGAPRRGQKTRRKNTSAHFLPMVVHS
Assay [6] relates to glycogen synthase kinase-3 (GSK3A per assay name; protocol says GSK3B). Nature of the assay: compounds binding glycogen synthase kinase-3 – biochemical, small-molecule microarray, 635 nm fluorescence, GSK3A, primary screen (AID 1103). Also: the record names both GSK3A and GSK3B. The conditions noted are these: fluorescence 635 nm, higher = more signal.
In assay [7] the target is Epidermal growth factor receptor (Homo sapiens) (UniProt P00533). Nature of the assay: compounds binding epidermal growth factor receptor – biochemical, small-molecule microarray, 635 nm fluorescence, primary screen (AID 1104).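 Also: score merges 667 nm emission intensity with spot signal to noise over triplicate slides.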 The conditions noted are these: EGFR binding, higher = more signal.
Epidermal growth factor receptor (Homo sapiens), sequence (P00533 whole entry, looked up): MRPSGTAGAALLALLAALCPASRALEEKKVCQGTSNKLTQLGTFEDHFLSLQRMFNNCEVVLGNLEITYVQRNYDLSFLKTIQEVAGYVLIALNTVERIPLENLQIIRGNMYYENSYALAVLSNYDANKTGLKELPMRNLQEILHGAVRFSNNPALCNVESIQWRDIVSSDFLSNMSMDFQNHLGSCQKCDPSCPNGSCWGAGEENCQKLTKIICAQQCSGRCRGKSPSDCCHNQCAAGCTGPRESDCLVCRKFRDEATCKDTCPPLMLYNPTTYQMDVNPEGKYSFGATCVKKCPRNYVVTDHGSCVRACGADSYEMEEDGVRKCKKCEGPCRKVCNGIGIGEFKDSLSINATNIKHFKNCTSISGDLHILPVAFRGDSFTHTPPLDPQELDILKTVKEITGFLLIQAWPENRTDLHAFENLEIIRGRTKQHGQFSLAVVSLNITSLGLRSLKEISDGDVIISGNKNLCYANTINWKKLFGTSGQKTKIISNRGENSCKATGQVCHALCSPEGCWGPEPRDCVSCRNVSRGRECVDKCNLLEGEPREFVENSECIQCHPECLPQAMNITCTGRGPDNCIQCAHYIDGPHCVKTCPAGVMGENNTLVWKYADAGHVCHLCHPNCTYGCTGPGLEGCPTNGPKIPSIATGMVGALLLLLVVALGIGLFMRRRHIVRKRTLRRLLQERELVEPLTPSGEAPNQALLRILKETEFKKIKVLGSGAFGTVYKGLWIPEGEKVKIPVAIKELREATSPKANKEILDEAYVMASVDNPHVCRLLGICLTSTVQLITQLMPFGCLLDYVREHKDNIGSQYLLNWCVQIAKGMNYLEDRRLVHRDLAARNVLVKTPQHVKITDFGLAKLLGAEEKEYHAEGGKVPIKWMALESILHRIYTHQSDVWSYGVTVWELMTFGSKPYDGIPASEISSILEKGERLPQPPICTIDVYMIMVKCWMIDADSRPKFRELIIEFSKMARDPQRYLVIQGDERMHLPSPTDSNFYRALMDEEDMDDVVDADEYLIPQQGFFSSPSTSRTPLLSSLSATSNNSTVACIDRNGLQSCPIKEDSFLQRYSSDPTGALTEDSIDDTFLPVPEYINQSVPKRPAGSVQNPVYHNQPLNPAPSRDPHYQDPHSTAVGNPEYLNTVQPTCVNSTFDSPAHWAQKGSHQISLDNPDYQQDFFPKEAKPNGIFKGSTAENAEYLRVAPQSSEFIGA
Assay [8] addresses Follistatin-related protein 3 (Homo sapiens) (UniProt O95633). The experiment in a line: compounds binding follistatin-related protein 3 – biochemical, small-molecule microarray, 635 nm fluorescence, primary screen (AID 1105).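 Also: score merges emission near 667 nm and signal to noise per printed spot across three slides.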 The conditions noted are these: FSTL3 binding, higher = more signal.
In assay [9] the target is Dickkopf-related protein 1 (Homo sapiens) (UniProt O94907). The experiment in a line: small molecules binding DKK1 protein – biochemical, small-molecule microarray, 635 nm fluorescence scan, primary screen (AID 1106).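 Also: score merges emission near 667 nm with signal to noise over three replicate slides.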 The conditions noted are these: higher = more signal.
Dickkopf-related protein 1 (Homo sapiens), sequence (O94907 whole entry, looked up): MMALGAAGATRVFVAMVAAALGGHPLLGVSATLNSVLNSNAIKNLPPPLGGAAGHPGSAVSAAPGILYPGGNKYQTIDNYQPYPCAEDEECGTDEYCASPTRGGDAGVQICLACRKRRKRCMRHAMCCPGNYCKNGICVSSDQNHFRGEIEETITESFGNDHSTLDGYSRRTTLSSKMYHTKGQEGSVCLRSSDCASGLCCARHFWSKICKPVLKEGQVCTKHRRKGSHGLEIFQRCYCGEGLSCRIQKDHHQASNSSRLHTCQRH
Assay [10] relates to Inhibin beta A chain (activin A). Nature of the assay: small molecules binding activin A – biochemical, small-molecule microarray, 635 nm fluorescence scan, primary screen (AID 1107).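 Also: mouse activin A protein probed at 4.33 µg/mL on printed slides; score merges bound-protein fluorescence near 667 nm with spot signal-to-noise.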 The conditions noted are these: INHBA, higher = more signal.
Assay [11] has as its system Human papillomavirus type 1a protein E7 (residues 44-93). Nature of the assay: small molecules binding HPV E7 44-93 – biochemical, small-molecule microarray, residues 44-93, 635 nm fluorescence, primary screen (AID 1108).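 Also: E7 fragment applied at 1 µg/mL in TBST for 1 h at 4 C; score combines spot fluorescence with its signal to noise ratio.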 The conditions noted are these: fluorescence 635 nm, higher = more signal.
Assay [12] in a line: hepatitis C replication reporter changes, two-sided – Huh7 cells, luciferase reporter, HCV replication inhibitor project, primary screen (AID 1109).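 Also: huh7 hepatoma cells harbouring a luciferase neomycin HCV replicon reporter; luciferase luminescence as measure of HCV replicon replication; test concentration not given here.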 The conditions noted are these: Huh7 HCV replicon luciferase reporter, 48 h; higher = more signal.
The target in assay [13] is Left-right determination factor 2 (Homo sapiens) (UniProt O00292). Nature of the assay: small molecules binding LEFTY2 protein – biochemical, small-molecule microarray, 635 nm fluorescence scan, primary screen (AID 1110). The conditions noted are these: higher = more signal.
Left-right determination factor 2 (Homo sapiens), sequence (O00292 whole entry, looked up): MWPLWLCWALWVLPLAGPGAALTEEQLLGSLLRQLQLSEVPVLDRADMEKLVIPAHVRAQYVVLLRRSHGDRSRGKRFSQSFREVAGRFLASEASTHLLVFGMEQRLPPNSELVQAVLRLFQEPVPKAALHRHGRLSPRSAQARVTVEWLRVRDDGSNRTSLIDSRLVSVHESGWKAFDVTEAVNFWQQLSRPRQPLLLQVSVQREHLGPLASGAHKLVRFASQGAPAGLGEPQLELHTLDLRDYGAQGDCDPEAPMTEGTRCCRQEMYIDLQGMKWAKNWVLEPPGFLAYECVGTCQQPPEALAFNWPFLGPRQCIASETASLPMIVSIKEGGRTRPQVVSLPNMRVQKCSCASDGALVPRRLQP
Assay [14] has as its target Calmodulin-1 (Homo sapiens) (UniProt P0DP23). Nature of the assay: small molecules binding calmodulin-1 with EGTA – biochemical, small-molecule microarray, Cy5-labelled CALM1, profiling panel (AID 1111).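 Also: labelled calmodulin applied in Tris saline Tween buffer holding calcium plus EGTA and DTT.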 The conditions noted are these: Cy5-CALM1 binding fluorescence, higher = more signal.
Assay [15] shares this target. The experiment in a line: small molecules binding Ca-loaded calmodulin-1 – biochemical, small-molecule microarray, Cy5-labelled CALM1, plus calcium, artefact control for SMM control-protein annotation, profiling panel (AID 1112).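 Also: score merges spot fluorescence with signal to noise from triplicate slides.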 The conditions noted are these: Cy5-CALM1 binding fluorescence, higher = more signal.
Assay [16] in a line: probe aWnt5a binding to arrayed compounds – biochemical, biotinylated probe, 635/667 nm fluorescence, primary screen (AID 1113).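 Also: score merges 667 nm fluorescence intensity with signal-to-noise per printed feature.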 The conditions noted are these: small-molecule microarray, higher = more signal.
Assay [17] in a line: probe aShh binding to arrayed compounds – biochemical, biotinylated probe, 635/667 nm fluorescence, primary screen (AID 1114).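 Also: probe is biotin-labelled aShh protein from a stem cell growth factor screen; measures binding of labelled protein to compounds printed on the slide; score merges feature fluorescence at 667 nm with signal-to-noise.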 The conditions noted are these: small-molecule microarray, higher = more signal.
Assay [18] can be described thus: probe aNog binding to arrayed compounds – biochemical, biotinylated probe, 635/667 nm fluorescence, primary screen (AID 1115).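 Also: probe is biotinylated aNog protein used at 0.15 µg/mL for 1 h at 4 C; z-score combines 667 nm fluorescence of each spot with its signal to noise.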 The conditions noted are these: small-molecule microarray, higher = more signal.
For assay [19], the target named is Torsin-1A-interacting protein 1 (Homo sapiens) (UniProt Q5JTV8). Nature of the assay: compound microarray binding of lysate hLAP1 – cell lysate, small-molecule microarray, COS7 lysate, 635/667 nm fluorescence, primary screen (AID 1116). The conditions noted are these: 635 nm fluorescence, higher = more signal.
Torsin-1A-interacting protein 1 (Homo sapiens), sequence (Q5JTV8 whole entry, looked up): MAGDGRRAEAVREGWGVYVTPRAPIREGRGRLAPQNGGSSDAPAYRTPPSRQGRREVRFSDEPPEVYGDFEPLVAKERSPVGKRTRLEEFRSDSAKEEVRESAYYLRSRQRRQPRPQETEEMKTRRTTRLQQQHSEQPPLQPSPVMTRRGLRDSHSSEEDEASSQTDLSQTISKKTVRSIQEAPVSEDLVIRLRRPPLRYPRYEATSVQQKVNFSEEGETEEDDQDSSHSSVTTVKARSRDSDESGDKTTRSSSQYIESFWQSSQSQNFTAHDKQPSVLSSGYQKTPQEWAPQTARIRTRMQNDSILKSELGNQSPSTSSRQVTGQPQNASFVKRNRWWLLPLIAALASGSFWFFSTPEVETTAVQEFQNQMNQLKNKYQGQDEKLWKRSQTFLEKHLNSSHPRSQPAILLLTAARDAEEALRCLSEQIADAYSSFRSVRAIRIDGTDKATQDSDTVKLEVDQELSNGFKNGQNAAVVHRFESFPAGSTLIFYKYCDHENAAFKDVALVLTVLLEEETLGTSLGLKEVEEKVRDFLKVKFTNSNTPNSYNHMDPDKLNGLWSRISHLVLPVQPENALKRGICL
Assay [20] concerns the target Alpha-bungarotoxin (Bungarus multicinctus) (UniProt P60615). The experiment in a line: compounds binding labelled alpha-BTX control protein – biochemical, small-molecule microarray, Alexa647 label, 635/667 nm fluorescence, artefact control for SMM control protein annotation, profiling panel (AID 1117). The conditions noted are these: alpha-BTX-A647 binding fluorescence, higher = more signal.

Activity calls are given as the source filed them.

Follistatin-related protein 3 (Homo sapiens), sequence (O95633 whole entry, looked up): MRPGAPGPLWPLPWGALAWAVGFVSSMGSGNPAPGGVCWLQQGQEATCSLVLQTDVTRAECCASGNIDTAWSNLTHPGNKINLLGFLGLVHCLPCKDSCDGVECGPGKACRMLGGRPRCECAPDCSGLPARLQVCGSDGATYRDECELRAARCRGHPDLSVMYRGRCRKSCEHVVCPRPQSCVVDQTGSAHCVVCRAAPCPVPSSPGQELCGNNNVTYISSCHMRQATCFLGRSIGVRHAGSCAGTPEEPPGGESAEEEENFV
Alpha-bungarotoxin (Bungarus multicinctus), sequence (P60615 whole entry, looked up): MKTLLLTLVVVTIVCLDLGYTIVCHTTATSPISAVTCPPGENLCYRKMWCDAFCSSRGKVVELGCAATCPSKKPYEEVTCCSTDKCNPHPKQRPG

As for `CCc1oc(CC[C@@H](CO)NC(=O)NCCn2cc(C3(O)CCCCC3)nn2)c(C(=O)OC)c1C(=O)OC`, the composite z-score is 0.832 in assay [1]; -0.0378 in [2]; -0.402 in [3]; 1.13 in [5]; 0.972 in assay [6]; 0.717 in assay [7]. Besides, the composite z-score in assay [8] was 1.33; in assay [9], 0.887; in [10], 0.289; in [11], 0.814; in [13], 0.905; in [14] it was -0.22. Besides, the composite z-score was -0.657 in assay [15]; 0.048 in assay [16]; 0.381 in assay [17]; -0.0645 in [18]; 0.946 in [19]; 0.336 in assay [20]. In addition, the z-score in assay [4] was -0.0596 (inactive); in assay [12], 0.524.
As to `[N-]=[N+]=NCc1ccccc1C[C@@]1(C(=O)NCC(O)CO)N=C(c2ccc(OCCCO)cc2)O[C@@H]1c1ccccc1N=[N+]=[N-]` (stereo not given in full), the composite z-score in [1] was 0.991; in [2], 1.03; in assay [3] it was 1.38; in assay [5], 1.01; in [6], 0.364; in [7] it was -0.0087. Also, the composite z-score is 0.348 in assay [8]; -0.504 in assay [9]; 1.2 in assay [10]; 1.39 in assay [11]; -0.124 in assay [13]; 2.21 in assay [14]. Further, the composite z-score in assay [15] was 1.02; in assay [16], 0.149; in assay [17], 0.156; in [18], 2.11; in assay [19], 2.18; in assay [20], 0.842. Moreover, the z-score in assay [4] is 0.561 (inactive); in assay [12], -2.72.
Take `CC[C@@H]1C=C(C(=O)O)[C@H](c2ccco2)N1S(=O)(=O)c1ccc(C)cc1`: the composite z-score in assay [1] is 1.37; in assay [2], -0.0292; in assay [3], 0.333; in [5], 0.0314; in assay [6], 0.175; in [7], -0.832. The composite z-score is 0.291 in assay [8]; 0.128 in [9]; 1.23 in [10]; -0.11 in [11]; -0.0532 in assay [13]; -0.256 in assay [14]. The composite z-score in [15] is -0.841; in assay [16] it was -0.0529; in assay [17], -0.0146; in assay [18] it was 0.0051; in [19] it was 0.018; in assay [20], 0.396. Moreover, the z-score was 0.447 (inactive) in [4] and -1.22 in assay [12].
With `C=C(COC)/C(=C/C[C@@H](OC(C)=O)c1ccc(OCCO)cc1)c1cc(C(=O)OC)ccc1OC`, the composite z-score in assay [1] was 1.22; in assay [2] it was 0.455; in [3], -0.103; in assay [5], 1.54; in assay [6], 0.794; in assay [7] it was 0.265. Further, the composite z-score in [8] was 1.27; in assay [9], 0.43; in assay [10], 0.884; in assay [11] it was 1.35; in assay [13] it was 0.417; in assay [14], -0.107. Moreover, the composite z-score was -0.878 in [15]; 0.0618 in assay [16]; 0.23 in [17]; -0.354 in assay [18]; 0.864 in [19]; 0.472 in assay [20]. For the same molecule, the z-score was 0.585 (inactive) in [4] and -1.51 in assay [12].
As for `CC(C)(C)OC(=O)CC[C@]12N=C(c3ccc(OCCCO)cc3)O[C@H]1c1ccccc1N(CCS(=O)(=O)c1ccccc1)C2=O`, the composite z-score in [1] is 1.17; in [2], 0.438; in assay [3] it was 0.52; in assay [5], 0.905; in assay [6], 1.23; in assay [7], 0.545. In addition, the composite z-score in assay [8] was 0.975; in [9], 0.445; in assay [10], 0.924; in assay [11] it was 1.39; in assay [13], 0.497; in [14], 0.234. Besides, the composite z-score is -0.353 in [15]; 0.0706 in assay [16]; 0.287 in assay [17]; -0.344 in assay [18]; 0.751 in [19]; 1.41 in assay [20]. For the same molecule, the z-score in assay [4] is 0.0112 (inactive); in [12], -0.664.
For `Cc1ccc(S[C@]2(C(=O)NCC(C)C)CC(=O)N(Cc3cc(C(F)(F)F)cc(C(F)(F)F)c3)[C@@H]2c2ccc(CO)cc2I)cc1`, the composite z-score was -0.313 in assay [1]; 0.75 in assay [2]; 1.39 in assay [3]; -0.755 in [5]; -1.16 in [6]; -1.78 in [7]. The composite z-score in assay [8] was -0.615; in assay [9], -2.14; in assay [10] it was 0.923; in assay [11], 0.133; in [13] it was -2.48; in assay [14] it was -0.571. In addition, the composite z-score is 0.0903 in assay [15]; -0.166 in assay [16]; 0.108 in assay [17]; 0.225 in assay [18]; 0.116 in assay [19]; -1.05 in assay [20]. The z-score in [4] was -0.0957 (inactive); in assay [12], -1.01.
